Laboratory results from PubChem BioAssay (NCATS).
Inconclusive results are not listed. Calls of active or inactive are those of the source. The call rests on the fitted dose curve.

biological target: Vitamin D3 receptor (Homo sapiens) (UniProt P11473); experiment: qHTS assay for small molecule agonists of vitamin D receptor signaling (AID 588543); settings: HEK293T VDR-UAS-bla, beta-lactamase ratio, 16 h; series mostly up to 76.8 µM
Source text: NIH Chemical Genomics Center [NCGC]
U.S. Environmental Protection Agency [EPA]
National Institutes of Environmental Health Sciences [NIEHS]
National Toxicology Program [NTP]
The Vitamin D receptor (VDR) is a member of nuclear hormone receptor superfamily and it plays a critical role in calcium homeostasis and bone metabolism. It plays a role in inducing cell differentiation, inhibiting cell growth and in thrombogenicity. So, VDR that mediates these effects represents a pharmacological target in prevention and treatment of hyperproliferative malignancies, such as cancer and psoriasis, cardiovascular, immunological, inflammatory and renal diseases etc.
NCGC Assay Protocol Summary
Using a beta-lactamase reporter-gene under control of Vitamin D receptor (VDR) response element, a cell-based assay [GeneBLAzer (VDR -UAS-bla assay developed by Invitrogen] was used to measure VDR ligands signaling. GeneBLAzer VDR -UAS-bla HEK293T cells were used with assay medium containing 2% charcoal-stripped FBS. The assay was performed in clear bottom black Greiner 1536-well plates. 1-alpha,25-Dihydroxy vitaminD3 was used as a positive control in the screen. Library compounds were measured for their ability to stimulate the reporter gene activity. Compounds were screened in a titration series in 1536-well format. The fluorescence intensity (405 nm excitation, 460/530 nm emission) was measured using an EnVision plate reader. Data was normalized relative to 1-alpha,25-Dihydroxy vitaminD3 control (50 nM, 100%) and DMSO only wells (basal, 0%). Concentration-response titration points for each compound were fitted to the Hill equation yielding concentrations of half-maximal stimulation (EC50) and maximal response (efficacy) values.
qHTS protocol for VDR beta-lactamase assay in agonist mode
[Step] [Parameter] [Value] [Description]
1. Reagent; 6 uL; 2000 cells/well
2. Incubation; 37 C for 5 hrs
4. Controls (1-alpha,25-Dihydroxy vitaminD3); 23 nL,
- Final concentrations of 50 nM and 15 nM in two columns
5. Incubation; 37 C for 16 hrs
6. Detection reagent; 1 uL of CCF4-dye
7. Incubation; RT for 2 hrs
8. Detection; Fluorescence; Envision plate reader

Chain of Vitamin D3 receptor (Homo sapiens) (P11473 whole entry, looked up): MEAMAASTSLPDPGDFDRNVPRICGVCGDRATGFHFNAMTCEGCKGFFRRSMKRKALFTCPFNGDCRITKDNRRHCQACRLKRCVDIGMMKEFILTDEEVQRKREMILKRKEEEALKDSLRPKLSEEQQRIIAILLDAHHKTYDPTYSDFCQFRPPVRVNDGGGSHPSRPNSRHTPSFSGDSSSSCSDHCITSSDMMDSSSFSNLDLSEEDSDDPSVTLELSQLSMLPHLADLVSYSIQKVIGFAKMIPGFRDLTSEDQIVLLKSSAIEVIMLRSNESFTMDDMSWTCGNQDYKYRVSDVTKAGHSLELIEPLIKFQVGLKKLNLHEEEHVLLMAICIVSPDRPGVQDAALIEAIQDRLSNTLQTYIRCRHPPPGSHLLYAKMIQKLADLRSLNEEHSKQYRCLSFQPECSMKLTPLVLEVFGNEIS

Q: For `CCOc1cccc(N)c1`, which outcome is on record?
A: The outcome was “inactive”.

Q: With `C(=C/c1ccccc1)/c1ccccc1` as the molecule, how does the outcome read?
A: Its outcome is “inactive”.

Q: How did the outcome turn out when `OCCO` was run?
A: Its outcome is “inactive”.

Q: How did the outcome turn out when `CC/C=C/C#N` was run?
A: The outcome was “inactive”.

Q: How did the outcome turn out when `N#CC1(O)CCCCC1` was run?
A: Its outcome is “inactive”.

Q: With `Cc1ccccc1Br` as the molecule, how does the outcome read?
A: The outcome was “inactive”.

Q: How did the outcome turn out when `CCC(C)(C)C` was run?
A: The outcome was “inactive”.

Q: Which outcome does the source give for `O=[N+]([O-])c1cccc(C(F)(F)F)c1` here?
A: The outcome was “inactive”.

Q: How did the outcome turn out when `O=C(O)c1ccc(CO)o1` was run?
A: Its outcome is “inactive”.

Q: For `CC1(N)CCC(C(C)(C)N)CC1` (stereo not given), which outcome is on record?
A: Its outcome is “inactive”.

Q: `CC(C)CCOC(=O)/C=C/c1ccccc1` was tested. Which outcome did it give?
A: Its outcome is “inactive”.

Q: For `Nc1nc2ccccc2[nH]1`, which outcome is on record?
A: The outcome was “inactive”.

Q: `CCCCCCCN` was tested. Which outcome did it give?
A: The outcome was “inactive”.

Q: How did the outcome turn out when `Nc1nc(-c2ccccc2)cs1` was run?
A: The outcome was “inactive”.

Q: For `c1ccc(Oc2ccccc2)cc1`, which outcome is on record?
A: The outcome was “inactive”.

Q: `CC(C)C=O` was tested. Which outcome did it give?
A: Its outcome is “inactive”.

Q: Which outcome does the source give for `Cc1cccc2sc(N)nc12` here?
A: Its outcome is “inactive”.

Q: How did the outcome turn out when `Cc1ccc(Br)cc1` was run?
A: Its outcome is “inactive”.

Q: For `O=C(Cl)c1cccc([N+](=O)[O-])c1`, which outcome is on record?
A: Its outcome is “inactive”.

Q: For `NC=O`, which outcome is on record?
A: The outcome was “inactive”.

Q: Which outcome does the source give for `Cc1ccc(C)o1` here?
A: Its outcome is “inactive”.

Q: Which outcome does the source give for `O=[N+]([O-])c1c(Cl)cc(Cl)cc1Cl` here?
A: Its outcome is “inactive”.

Q: With `CC(C)(C)OCC1CO1` (stereo not given) as the molecule, how does the outcome read?
A: The outcome was “inactive”.

Q: Which outcome does the source give for `BrC(Br)C(Br)Br` here?
A: The outcome was “inactive”.

Q: `COC(=O)c1ccccc1` was tested. Which outcome did it give?
A: The outcome was “inactive”.

Q: For `Cc1cc(C)cc([N+](=O)[O-])c1`, which outcome is on record?
A: Its outcome is “inactive”.

Q: How did the outcome turn out when `NCCCCCCN` was run?
A: The outcome was “inactive”.

Q: `Oc1c(Cl)ccc(Cl)c1Cl` was tested. Which outcome did it give?
A: Its outcome is “inactive”.

Q: Which outcome does the source give for `NC(N)=S` here?
A: Its outcome is “inactive”.

Q: For `Nc1cc(Cl)c([N+](=O)[O-])cc1O`, which outcome is on record?
A: The outcome was “inactive”.

Q: Which outcome does the source give for `Nc1cc(S(=O)(=O)O)ccc1O` here?
A: Its outcome is “inactive”.

Q: For `O=Cc1ccccc1Cl`, which outcome is on record?
A: The outcome was “inactive”.

Q: How did the outcome turn out when `CCCCC=O` was run?
A: Its outcome is “inactive”.

Q: For `Cc1ccco1`, which outcome is on record?
A: The outcome was “inactive”.

Q: How did the outcome turn out when `CC(=O)c1ccccn1` was run?
A: The outcome was “inactive”.

Q: Which outcome does the source give for `C=C(C)C(=O)OCC(C)O` (stereo not given) here?
A: Its outcome is “inactive”.

Q: `Cc1ccccc1C#N` was tested. Which outcome did it give?
A: The outcome was “inactive”.

Q: For `C1CCCC1`, which outcome is on record?
A: Its outcome is “inactive”.

Q: With `Cc1ccc(C#N)cc1` as the molecule, how does the outcome read?
A: The outcome was “inactive”.

Q: Which outcome does the source give for `CCC1CO1` (stereo not given) here?
A: The outcome was “inactive”.
